The campaign covered roughly 5,400 compounds. About 190 (3.5%) showed an effect of 50% or more. The sample holds strong results, similar compounds and a random draw of the others, so the mix is not that of the screen. Non-standard residues stand in square brackets, D forms with d. Residues, ends and D or L forms follow the SMILES beside them. NMeF = CN[C@@H](Cc1ccccc1)C(=O)O
What follows are compounds tested on Vero-E6 (assay: primary screen, phospholipidosis by LipidTOX staining; higher = more effect of the substance). Details: 10 µM.
Outline: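 Single-concentration screen at 10 μM, with DMSO 0.1 v/v % and amiodarone 10 μM as controls. Read-out is LipidTOX Red phospholipid staining, which tolerates aldehyde fixation, in Vero-E6 cells.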

Point of comparison: `CC(C)C[C@H](NC(=O)CNC(=O)[C@H](Cc1ccc(O)cc1)NC(=O)[C@H](CO)NC(=O)[C@H](Cc1c[nH]c2ccccc12)NC(=O)[C@H](Cc1c[nH]cn1)NC(=O)[C@@H]1CCC(=O)N1)C(=O)N[C@@H](CCCNC(=N)N)C(=O)N1CCC[C@H]1C(=O)NCC(N)=O`, result_ITMP 1.23%. Against it:
- O=c1nc[nH]c2c([C@@H]3N[C@H](CO)[C@@H](O)[C@H]3O)c[nH]c12 — lower, -0.15%
- CN/C(=N\C#N)NCCSCc1nc[nH]c1C — lower, -2.74%
- Cc1cc(N2CCOCC2)cc2nc(-c3c(NC[C@@H](O)c4cccc(Cl)c4)cc[nH]c3=O)[nH]c12 — lower, -0.86%
- CCN(CC)CCCN(c1ccccc1)C1Cc2ccccc2C1 — higher, 51.9%
- COc1cc[nH]c2ncc(C(=O)C(=O)N3CCN(C(=O)c4ccccc4)C[C@H]3C)c1-2 — lower, -6.29%
- CSCC[C@H](NC(=O)[C@H](CC(C)C)NC(=O)[C@@H](Cc1c[nH]c2ccccc12)NC(=O)[C@H](Cc1ccccc1)N(C)C(=O)[C@@H](Cc1c[nH]c2ccccc12)NC(=O)[C@@H](N)CCCN=C(N)N)C(N)=O (H-R[dW][NMeF][dW]LM-NH2) — lower, -1.85%
- CCOC(=O)c1ccc(OCCC2CCN(c3ccc(C)nn3)CC2)cc1 — lower, -2.25%
- CC1(COc2ccc3c(c2)ncn3-c2ccc3cccc(N4CCC(N)CC4)c3n2)COC1 — higher, 64.2%
- NC1CCN(c2cccc(Cl)n2)CC1 — higher, 6.27%
- COCCOc1ccc2c(c1)ncn2-c1ccc2cccc(N3CCC(N)CC3)c2n1 — higher, 62.5%
- CCN1CCN(C(=O)NC(C(=O)N[C@@H]2C(=O)N3[C@@H]2SC(C)(C)[C@@H]3C(=O)[O-])c2ccccc2)C(=O)C1=O (stereo partly drawn) — lower, -2.05%
- C=CC(=O)N1CCCC(n2nc(-c3ccc(Oc4ccccc4)cc3)c3c(N)ncnc32)C1 (stereo not drawn) — lower, -4.8%
- N[C@@H](Cc1ccc(I)cc1)C(=O)O — lower, -0.07%
- N=C(N)SCc1ccc(B(O)O)cc1 — lower, -0.1%
- CC(=O)O[C@H]1CC[C@@]2(C)C(=CC(=O)[C@@H]3[C@@H]2CC[C@]2(C)C(=O)CC[C@@H]32)C1 — lower, -7.66%
- Cn1cc(/C=C2/C(=O)Nc3cccnc32)c2ccccc21 — higher, 2.75%
- CCS(=O)c1nc(-c2cccc(OCc3ccccc3)c2)cc(C(F)(F)F)n1 (stereo not drawn) — lower, -1.04%
- CCCC[N+]1(C)[C@@H]2C[C@@H](OC(=O)[C@H](CO)c3ccccc3)C[C@H]1[C@@H]1O[C@@H]12 (stereo partly drawn) — lower, -5.86%
- Nc1c(CC(=O)[O-])cccc1C(=O)c1ccccc1 — lower, -2.23%
- CN1CCN(C(c2ccccc2)c2ccc(Cl)cc2)CC1 (stereo not drawn) — higher, 44.4%
- CN1CCN(C(c2ccccc2)c2ccccc2)CC1 — higher, 16.1%
- CN1CCCN(C(c2ccccc2)c2ccc(Cl)cc2)CC1 (stereo not drawn) — higher, 82.5%
- O=C(Nc1ccccc1)Nc1ccc(-c2ccc(C(=O)[C@@H]3CCC[C@H]3C(=O)O)cc2)cc1 [R4A_0000400_001 / SPE_K28861668] — lower, -3.95%
- O=C(O)[C@@H](S)[C@@H](S)C(=O)O — lower, -5.93%
- CCC[C@@H]1C[C@@H](C(=O)N[C@@H]([C@H]2O[C@H](SC)[C@H](OP(=O)(O)O)[C@@H](O)[C@H]2O)[C@H](C)Cl)N(C)C1 — lower, -1.73%
- CC1(C)C(/C=C/C=C/C=C/C=C2/N(CCCCS(=O)(=O)[O-])c3ccc4ccccc4c3C2(C)C)=[N+](CCCCS(=O)(=O)[O-])c2ccc3ccccc3c21 — lower, -0.75%
- Cc1cccc(C)c1NC(=O)CN1CCCCCC1 — lower, -0.91%
- CCNC(=O)N1CCN(CCCC(c2ccc(F)cc2)c2ccc(F)cc2)CC1 — higher, 8.88%
- Cc1cccc(C)c1NC(=O)CN1CCN(CCCC(c2ccc(F)cc2)c2ccc(F)cc2)CC1 — higher, 52.6%
- O=C(/C=C/c1c(C(=O)[O-])[nH]c2cc(Cl)cc(Cl)c12)Nc1ccccc1 — lower, 0.43%
- Cc1ccc(C(=O)c2ccc(CC(=O)[O-])n2C)cc1 — lower, -3.18%
- CC(CC(C(N)=O)(c1ccccc1)c1ccccc1)N(C)C (stereo not drawn) — lower, -2.3%
- CCN(CC)C(C)C(=O)c1ccccc1 (stereo not drawn) — lower, -5.15%
- CCOC(=O)Nc1ccc2c(c1)N(C(=O)CCN(CC)CC)c1ccccc1S2 — higher, 12%
- CC(CN1c2ccccc2Sc2ccccc21)N(C)C (stereo not drawn) — higher, 55.4%
- CCN(CC)C(C)CN1c2ccccc2Sc2ccccc21 (stereo not drawn) — higher, 63.9%
- COC(=O)/C=C/C(=O)N[C@@H]1CC[C@@]2(O)C3Cc4ccc(O)c5c4[C@@]2(CCN3CC2CC2)[C@H]1O5 — lower, -2%
- CC(O)(P(=O)([O-])O)P(=O)([O-])O — lower, -0.98%

Reference: article PMC13083723 (Patterns, 2026)
